PubChem BioAssay AID504333 (National Center for Advancing Translational Sciences (NCATS), 2011)
Out of some 360,000 compounds screened, about 16,000 (4.4%) were called active. Not shown: some 9% with an inconclusive outcome. Calls follow the shape of the dose curve; as a rule, active = well fitted inhibition curve with a large enough effect; inconclusive = small, poorly fitted or top-dose-only effect; inactive = no such curve, though single readings can be large or run the other way. The list comes from a sample in which actives are over-represented; it also holds similar structures and randomly drawn compounds. Where a call stands in place of a potency, no number is given.

molecular target: Bromodomain adjacent to zinc finger domain protein 2B (Homo sapiens) (UniProt Q9UIF8); assay: qHTS Assay for Inhibitors of BAZ2B; conditions: AlphaScreen BAZ2B-H3K14Ac peptide displacement; series mostly up to 114 µM; also: nearly all actives have a fitted effect of over 60% in size
Sequence (Q9UIF8 whole entry, looked up, the tested form may be a part): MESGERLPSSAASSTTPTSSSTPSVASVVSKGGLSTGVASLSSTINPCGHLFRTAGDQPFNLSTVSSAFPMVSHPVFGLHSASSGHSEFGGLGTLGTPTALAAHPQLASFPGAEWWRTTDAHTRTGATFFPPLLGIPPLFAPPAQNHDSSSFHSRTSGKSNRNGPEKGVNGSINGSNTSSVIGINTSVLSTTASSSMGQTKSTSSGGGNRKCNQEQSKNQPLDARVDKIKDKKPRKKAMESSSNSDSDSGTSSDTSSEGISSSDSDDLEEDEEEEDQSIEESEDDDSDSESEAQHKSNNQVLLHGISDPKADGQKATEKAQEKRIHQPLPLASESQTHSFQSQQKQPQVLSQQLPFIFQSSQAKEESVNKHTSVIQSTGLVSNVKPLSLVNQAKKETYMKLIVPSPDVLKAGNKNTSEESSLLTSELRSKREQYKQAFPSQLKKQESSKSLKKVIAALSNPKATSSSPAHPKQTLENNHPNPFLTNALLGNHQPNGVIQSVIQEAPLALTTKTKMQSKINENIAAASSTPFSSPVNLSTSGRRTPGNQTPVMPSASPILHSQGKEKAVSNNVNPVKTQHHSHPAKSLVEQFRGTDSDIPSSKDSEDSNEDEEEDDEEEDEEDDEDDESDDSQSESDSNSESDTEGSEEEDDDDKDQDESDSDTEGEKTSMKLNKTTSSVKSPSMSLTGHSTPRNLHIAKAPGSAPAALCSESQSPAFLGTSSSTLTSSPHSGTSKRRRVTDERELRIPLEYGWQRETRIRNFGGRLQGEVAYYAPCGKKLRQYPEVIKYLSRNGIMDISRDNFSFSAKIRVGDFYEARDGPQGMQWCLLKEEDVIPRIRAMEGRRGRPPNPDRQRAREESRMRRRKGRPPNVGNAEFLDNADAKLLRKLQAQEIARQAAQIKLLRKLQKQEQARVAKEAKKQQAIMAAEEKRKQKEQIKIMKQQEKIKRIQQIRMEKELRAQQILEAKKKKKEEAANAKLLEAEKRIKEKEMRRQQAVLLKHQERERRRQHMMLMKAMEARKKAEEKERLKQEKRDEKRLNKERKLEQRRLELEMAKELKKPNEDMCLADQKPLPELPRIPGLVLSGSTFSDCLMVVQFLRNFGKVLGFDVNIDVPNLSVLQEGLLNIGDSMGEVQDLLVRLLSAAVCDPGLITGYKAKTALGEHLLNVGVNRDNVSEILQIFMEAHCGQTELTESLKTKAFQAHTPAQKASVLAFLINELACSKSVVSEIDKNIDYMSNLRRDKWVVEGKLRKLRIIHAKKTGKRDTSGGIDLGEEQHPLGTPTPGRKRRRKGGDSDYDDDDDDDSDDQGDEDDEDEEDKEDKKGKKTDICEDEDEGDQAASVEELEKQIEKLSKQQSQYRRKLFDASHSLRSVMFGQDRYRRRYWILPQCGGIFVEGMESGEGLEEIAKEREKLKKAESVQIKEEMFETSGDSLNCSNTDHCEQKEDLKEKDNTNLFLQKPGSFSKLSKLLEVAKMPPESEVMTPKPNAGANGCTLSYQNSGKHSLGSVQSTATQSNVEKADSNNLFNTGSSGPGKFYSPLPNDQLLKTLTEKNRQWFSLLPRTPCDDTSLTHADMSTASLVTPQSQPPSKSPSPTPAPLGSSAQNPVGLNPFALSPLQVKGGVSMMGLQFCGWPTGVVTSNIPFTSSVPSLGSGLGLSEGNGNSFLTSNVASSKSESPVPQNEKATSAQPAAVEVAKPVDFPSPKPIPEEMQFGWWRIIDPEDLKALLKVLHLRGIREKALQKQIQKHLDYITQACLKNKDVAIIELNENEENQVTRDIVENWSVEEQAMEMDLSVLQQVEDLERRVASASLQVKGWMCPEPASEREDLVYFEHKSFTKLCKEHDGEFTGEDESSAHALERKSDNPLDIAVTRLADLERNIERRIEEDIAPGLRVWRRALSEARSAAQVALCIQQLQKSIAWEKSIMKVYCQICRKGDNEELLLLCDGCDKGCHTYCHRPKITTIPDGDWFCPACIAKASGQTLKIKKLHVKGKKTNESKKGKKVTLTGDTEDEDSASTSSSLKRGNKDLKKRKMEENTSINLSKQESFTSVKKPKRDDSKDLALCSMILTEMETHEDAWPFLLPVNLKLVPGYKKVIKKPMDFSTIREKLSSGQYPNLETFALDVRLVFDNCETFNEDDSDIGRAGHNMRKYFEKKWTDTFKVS
Summary of the method: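 BAZ2B (50 nM) with biotin-H3(5-23)K14Ac peptide (50 nM) in PBS pH 7.4, 0.01% Tween-20, preformed 30 min, then compound 30 min at room temperature; top concentration 110uM. AlphaScreen streptavidin donor/nickel chelate acceptor beads (10 ug/mL final), 20 min dark, signal read.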
Potency is read from the fitted curve at half-maximal effect.

Structure (SMILES) | Potency
Cc1ccc(C(=O)CSc2nc(-c3ccccc3)nc3c2CCCC3)c(C)c1 | inactive
CCN(CC)C(=O)CSc1nc2ccsc2c(=O)n1Cc1ccccc1Cl | inactive
Cc1ccc(S(=O)(=O)c2c(Nc3cccc(Cl)c3)sc(C(=O)c3ccc4c(c3)OCO4)c2N)cc1 | inactive
COCCNC(=S)N/N=C/c1c(C)[nH]c2ccccc12 | inactive
COc1ccccc1NC(=O)c1sc2nc(C)c(C(=O)Nc3ccc(Cl)cc3)c(-c3ccc(Br)cc3)c2c1N | inactive
COc1cccc(-n2c(=S)sc3c(=O)n(-c4ccccc4C)c(SCC(=O)O)nc32)c1 | inactive
Cc1cs/c(=N\N=C\c2ccc(O)cc2)n1Cc1ccco1 | 44.7 µM (active)
COc1cc(CC(=O)Nc2nc(-c3ccc(F)c(F)c3)cs2)cc(OC)c1OC | inactive
Cc1csc(SCC(=O)Nc2sccc2C#N)n1 | 56.2 µM (active)
CCCNc1ncnc2c1c(-c1ccccc1)cn2-c1ccc(OCC)cc1 | inactive
O=C(Cc1ccc(Cl)cc1)NCC(c1cccs1)S(=O)(=O)c1ccc(Cl)cc1 (configuration not stated) | inactive
Cc1ccc(CNC(=O)Cn2c(=O)ccc3cc(S(=O)(=O)N4CCCC4)ccc32)cc1 | inactive
CCOc1ccc(C2CC(=O)c3c([nH]c(C(=O)OCc4ccccc4)c3C)C2)cc1 (configuration not stated) | inactive
O=C(CSc1nc(=O)[nH]c2c1CCCC2)Nc1cc(C(F)(F)F)ccc1Cl | inactive
Cc1ccc(-c2nn3c(=O)cc(CN4CCN(C(=O)Nc5cccc(C(F)(F)F)c5)CC4)nc3s2)cc1 | inactive
O=c1oc2c(CN3CCCCC3)c(O)ccc2c2c1CCCCC2 | inactive
Oc1ccc(Br)cc1C=Nc1ccc2[nH]ncc2c1 | inactive
Cc1ccc(NC(=O)c2ccc3[nH]c(C)cc(=O)c3c2)c(C)c1 | inactive
O=C(Nc1nc2c(s1)CCCC2)c1ccccc1F | inactive
O=C(NCc1cccnc1)c1cn(-c2ccccc2)nc1-c1cccs1 | inactive
CCOc1cc2[nH]c(=O)n(Cc3ccc(C(=O)NCCN(CC)CC)cc3)c(=O)c2cc1OCC | inactive

Structure (SMILES) | Potency
COc1ccc(-c2nc3c(c(SCC(=O)Nc4ccc(C(=O)O)cc4)n2)Cc2ccccc2O3)cc1 | 8.91 µM (active)
COc1cccc(NC(=O)C(=O)NCC(c2ccc3c(c2)OCO3)N2CCN(C)CC2)c1 (configuration not stated) | inactive
Cc1ccc(CN2CCCn3nc(C(=O)NCc4ccccc4Cl)cc3C2=O)cc1 | inactive
COc1ccc2c(c1)C=C(C(=O)NCc1cc(Br)ccc1OC)CO2 | inactive
O=C(COC(=O)c1ccccc1F)Nc1cc(S(=O)(=O)N2CCOCC2)ccc1N1CCCC1 | inactive
Cc1cc(C)cc(OC(C)C(=O)Nc2nc3c(s2)CCCC3)c1 (configuration not stated) | inactive
O=c1ccc2c(-c3ccccc3S(=O)(=O)O)c3ccc(O)c(O)c3oc-2c1O | 1 µM (active)
Cc1ccc2nc(N(CCN(C)C)C(=O)C3=COCCO3)sc2c1 | inactive
NC(=O)c1c(Nc2nc3c(F)cccc3s2)sc2c1CCCC2 | inactive
Cc1ccc(NC2=NC(c3ccccc3)n3c(nc(C)cc3=O)N2)cc1 (configuration not stated) | inactive
COc1ccc(NC(=O)CSc2nc3ccccc3c(=O)n2C)cc1 | inactive
Cn1nnnc1SCCCNCc1ccc(Cl)cc1 | inactive
O=C(NC1CC(=O)N(c2ccc(F)cc2)C1)C1CCCCC1 (configuration not stated) | inactive
COc1cc(/C=C/C2=CC(C)(C)NC(=S)N2)cc(OC)c1OC | inactive
COc1ccc(CNC(=O)Cn2nnc(-c3ccccc3F)n2)cc1 | inactive
Cc1cccc(C)c1Nc1c(-c2ccccc2O)nc2ncccn12 | inactive
Cc1ccc(NC(=O)COc2ccc(/C=N\NC(=O)c3cccnc3)cc2)cc1C | 56.2 µM (active)
CCc1ccccc1NC(=O)N1CCC2(CC1)Oc1ccccc1C(=O)N2Cc1ccccc1F | inactive
O=C1CN(C(=O)Nc2ccccc2C(F)(F)F)C(c2ccccc2)c2c(sc3c2CCCC3)N1 (configuration not stated) | inactive
COc1ccc(CN2C(=O)C(NC(=O)c3cccc(C)c3)(C(F)(F)F)N=C2c2ccccc2)cc1 (configuration not stated) | inactive
CCOc1ccccc1OCCCNCc1ccccc1 | 79.4 µM (active)

Structure (SMILES) | Potency
COc1ccc(-c2cc(NCc3ccc(F)cc3)n3cnnc3n2)cc1 | inactive
N[C@@H](Cc1ccccc1)C(=O)N1CCOCC1 | inactive
CCOC(=O)c1c(C)[nH]c(C)c1S(=O)(=O)NCC(=O)NCc1cccc(C)c1 | inactive
Cc1cc(=O)n2[nH]c(-c3sccc3-n3c(C)ccc3C)cc2n1 | 50.1 µM (active)
O=C(c1ccc2c(c1)N(Cc1ccc(Cl)cc1)C(=O)c1ccccc1S2(=O)=O)N1CCCCC1 | inactive
COc1cccc(/C=C2\SC(=N)N(c3ccc(F)cc3)C2=O)c1 | inactive
CCOCCCn1c(SCC(=O)Nc2ccc(CC)cc2)nc2ccccc2c1=O | inactive
CNC(=O)c1cccc2nc3ccccc3nc12 | 50.1 µM (active)
CCSc1nnc(NC(=O)c2cc(=O)c3cc(C)c(C)cc3o2)s1 | inactive
CCOc1ccc(Nc2nc(Cl)nc(N3CCN(c4ccc(OC)cc4)CC3)n2)cc1 | 8.91 µM (active)
CN=C1C=C/C(=N/N=c2\ccn(O)cc2C)C=C1C | 35.5 µM (active)
COc1ccc(NC(=S)NCCN2CCC(C)CC2)cc1 | inactive
CCc1ccc(-n2nnc(-c3nc(-c4ccccc4)no3)c2C)cc1 | inactive
N#Cc1c(-c2ccc(Cl)cc2)c2c([nH]c1=S)CCCC2 | inactive
CC1=Nc2cc(C(=O)NCc3ccc(C)cc3)ccc2Sc2ccc(Cl)cc21 | inactive
COc1ccc(CNC(=O)c2cc3cccc(OC)c3oc2=O)cc1 | inactive
COc1ccccc1OCC(O)CN1CCOCC1 (configuration not stated) | inactive
CC(C)S(=O)(=O)c1oc(-c2ccc(F)cc2)nc1S(=O)(=O)c1ccc(F)cc1 | inactive
O=C(O)c1ccc(-n2cccc2)cc1O | 56.2 µM (active)
O=C(c1ccc(CS(=O)(=O)c2ccccc2)o1)N1CCN(c2ccccc2)CC1 | 56.2 µM (active)
